Measurements from PMC4336329 (PLoS ONE, 2015).
Among all 310,000 compounds or so, about 14,000 (4.5%) showed an effect of 50% or more. The effect is printed as a negative number. Many of the other results were omitted from the sample, so strong results are more common in it than they were.

What follows are compounds tested against human ether-à-go-go-related gene (hERG) potassium channel (human, UniProt Q12809) (assay: primary screen, population patch clamp on CHO cells stably expressing hERG; higher = less effect of the substance).
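Note: peak tail current of the secondary pulse compared with the same well before compound.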

Chain of human ether-à-go-go-related gene (hERG) potassium channel (Q12809 whole entry, looked up): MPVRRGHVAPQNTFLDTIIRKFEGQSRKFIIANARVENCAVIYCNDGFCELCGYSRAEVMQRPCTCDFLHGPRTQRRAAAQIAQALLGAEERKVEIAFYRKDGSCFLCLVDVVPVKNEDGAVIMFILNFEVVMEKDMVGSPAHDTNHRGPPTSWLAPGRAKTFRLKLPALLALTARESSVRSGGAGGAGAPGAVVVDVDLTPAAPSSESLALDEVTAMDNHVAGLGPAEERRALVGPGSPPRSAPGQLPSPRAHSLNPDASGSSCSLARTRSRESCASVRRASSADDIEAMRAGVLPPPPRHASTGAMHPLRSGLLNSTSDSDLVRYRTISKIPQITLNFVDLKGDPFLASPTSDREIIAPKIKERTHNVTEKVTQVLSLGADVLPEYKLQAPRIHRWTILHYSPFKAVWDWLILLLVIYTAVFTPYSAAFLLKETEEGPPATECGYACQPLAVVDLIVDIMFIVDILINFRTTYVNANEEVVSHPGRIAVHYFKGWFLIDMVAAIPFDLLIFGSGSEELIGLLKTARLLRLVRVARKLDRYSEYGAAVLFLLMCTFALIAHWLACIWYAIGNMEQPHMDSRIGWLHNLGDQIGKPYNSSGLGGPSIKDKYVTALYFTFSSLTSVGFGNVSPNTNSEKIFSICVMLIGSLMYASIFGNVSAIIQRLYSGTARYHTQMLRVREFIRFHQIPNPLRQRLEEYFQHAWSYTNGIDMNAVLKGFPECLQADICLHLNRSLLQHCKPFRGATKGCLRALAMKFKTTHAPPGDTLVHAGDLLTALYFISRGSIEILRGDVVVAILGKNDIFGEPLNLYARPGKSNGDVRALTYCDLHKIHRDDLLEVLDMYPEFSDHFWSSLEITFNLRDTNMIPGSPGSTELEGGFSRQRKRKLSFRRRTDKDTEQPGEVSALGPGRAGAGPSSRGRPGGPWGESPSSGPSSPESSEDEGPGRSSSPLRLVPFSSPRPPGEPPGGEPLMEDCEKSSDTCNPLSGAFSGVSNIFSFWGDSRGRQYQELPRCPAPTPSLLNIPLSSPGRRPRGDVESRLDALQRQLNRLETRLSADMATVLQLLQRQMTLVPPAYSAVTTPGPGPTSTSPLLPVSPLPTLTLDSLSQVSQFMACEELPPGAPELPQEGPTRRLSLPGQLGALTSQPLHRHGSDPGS

Row | SMILES | hERG current change (%, negative = inhibition) at 10uM
1 | COc1cc(/C=N/NC(=O)C(NC(=O)c2ccccc2)c2n[nH]c(=O)c3ccccc23)ccc1OCC(N)=O (stereo not shown) | 5.88%
2 | Cn1c(=O)c2c(nc(CN3CCN(C(=O)c4ccco4)CC3)n2CCCc2ccccc2)n(C)c1=O | -68.5%
3 | CCCCc1ccc(S(=O)(=O)N2CCN(C(=O)c3ccco3)CC2)cc1 | -66.5%
4 | N=c1c2c(-c3ccccc3)c(-c3ccccc3)n(Cc3ccco3)c2ncn1CCCn1ccnc1 | -74.3%
5 | Cc1ccc(NC(=O)N2CCC(C(=O)c3ccc(F)cc3)CC2)cc1 | -3.84%
6 | O=C(Cc1cccs1)NNC(=O)c1ccc(F)cc1 | 3.91%
7 | O=C1OC2(c3ccccc3)C3CCCC2C13 | 11.1%
8 | FC(F)(F)c1ccccc1NC(=S)NN=C1CCCCCC1 | 23.5%
9 | CCOC(=O)CNC(=O)N(CCOC)CC1CCCN(C2Cc3ccccc3C2)C1 (stereo not shown) | -28.5%
10 | Cc1ccc(/C=C2\SC(N3CCCCC3)=NC2=O)cc1 | 0.193%
11 | Cc1ccc(C)n1-c1ccc(N2CCOCC2)nc1 | -1.52%
12 | COC(=O)c1sccc1NC(=O)c1c(F)c(F)c(F)c(F)c1F | 27%
13 | Nc1ccccc1NC(=O)c1ccccc1 | 2.34%
14 | Cc1ccc(-n2c(SCc3ccc(C#N)cc3)nnc2-c2ccccn2)cc1 | -48.7%
15 | CC1CCN(c2nnc(-c3cccs3)c3ccccc23)CC1 | -41.6%
16 | Cc1c(Cl)cccc1-c1ccc(CNCc2ccccn2)o1.Cl | 8.15%
17 | CCOc1cc(/C=N/NC(=O)c2nn(C)cc2Br)ccc1OCc1ccccc1Cl | -14.7%
18 | Cc1ccc(C(=O)NCc2ccco2)cc1S(=O)(=O)Nc1cccc(C)c1C | -32.2%
19 | OC(COC1CCCCC1)CN1CCN(c2ccccc2)CC1 (stereo not shown) | -29.8%
20 | CCOC(=O)C1CCN(C(=O)c2sc3ncnc(N4CCC(C)CC4)c3c2C)CC1 | -73.2%
21 | COc1cccc(C(=O)NCc2nnc(SCC(=O)Nc3nccs3)n2-c2cccc(C)c2)c1 | -18.3%
22 | C=CCn1c(COc2ccccc2)nc2ccccc21 | -7.62%

Row | SMILES | hERG current change (%, negative = inhibition) at 10uM
23 | C/C(=N\NC(=O)CSc1nc(C)cc(C)n1)c1ccc2c(c1)OCCO2 | 18.3%
24 | Cc1ccc(C(O)(COC(=O)C(C)C)COC(=O)C(C)C)c(O)c1 | 3.76%
25 | COc1cccc(C(=O)Nc2sc(C(C)C)cc2C(N)=O)c1OC | -50.5%
26 | CCCC(C)NC(=O)C1CC(=O)N(CCc2ccc(F)cc2)C1 (stereo not shown) | 9.07%
27 | Cc1sc2nc(CN3CCOCC3)nc(N3CCC(C(N)=O)CC3)c2c1C | 5.73%
28 | Cc1ccc(C(=O)Nc2ccc3cn[nH]c3c2)cc1S(=O)(=O)N1CCOCC1 | -8.78%
29 | COc1ccc(CCNC(=O)C2CCN(Cc3nc(-c4ccccc4C)oc3C)CC2)cc1OC | -79.2%
30 | COc1cccc(CC2(CO)CCCN(Cc3[nH]c4ccc(C)cc4c3C)C2)c1 (stereo not shown) | -74.7%
31 | Cn1cc(CN2CCCC(C(=O)Nc3cccc(-n4cccn4)c3)C2)cn1 (stereo not shown) | -5.79%
32 | COc1cc(-c2cc(C(=O)Nc3nc4ccccc4s3)c3ccccc3n2)cc(OC)c1OC | 35.9%
33 | COc1ccc(N(CC(=O)Nc2ccccc2C(=O)N2CCCC2)S(C)(=O)=O)cc1 | 27.7%
34 | COc1ccc(-n2cnnc2SCC(=O)N2CCN(c3ccccc3)CC2)cc1 | -36.2%
35 | O=C(NCCNC(=O)c1ccccc1)c1ccccc1 | 2.89%
36 | CN(CCc1ccccn1)C(=O)Nc1ccc(Cl)cc1 | 6.31%
37 | COC(=O)c1sccc1Oc1ccc(F)cc1[N+](=O)[O-] | 1.74%
38 | Cc1cccc(N2C(=O)C(CC(=O)Nc3cccc(F)c3)N(CCc3ccncc3)C2=O)c1 (stereo not shown) | -43.6%
39 | CCN(CC1CCCN(CCc2cccc(OC)c2)C1)C(=O)C=C(C)C (stereo not shown) | -61.1%
40 | COc1cccc(-c2ccc(NC(=O)C3CCCN(Cc4cnc(N(C)C)s4)C3)cc2)c1 (stereo not shown) | 8.97%
41 | Cc1ccc(S(=O)(=O)N(C)C)cc1NC(=S)NNC(=O)C1CC1 | -54.6%
42 | COc1cc(-c2nc3c[n+](CC(=O)c4ccccc4)ccc3n2C)cc(OC)c1OC.[Br-] | 0.461%
43 | Cc1ccc(NC(=O)CSc2nc(=O)n(CCCN3CCOCC3)c3c2CCCC3)cc1 | -45.5%
44 | CCCCNC(=O)CNC(=O)c1nn(-c2ccc(OC)c(Cl)c2)c(=O)c2ccccc12 | 9.5%

Row | SMILES | hERG current change (%, negative = inhibition) at 10uM
45 | CCOc1cc(N2CCOCC2)c(OCC)cc1NC(=O)C1CC(=O)N(c2ccc(C)cc2)C1 (stereo not shown) | -2.64%
46 | CN(CCCC(=O)NC1CC(C)(C)NC(C)(C)C1)S(=O)(=O)c1ccc([N+](=O)[O-])cc1 | 12.5%
47 | CCOC(=O)CNC(=O)c1ccc(C)cc1 | 4.88%
48 | O=C(CN1CCNCC1)Nc1ccccc1Cl | -2.06%
49 | O=C(NNC(=O)c1cnccc1C(F)(F)F)c1ccc(Cl)cc1 | 11.1%
50 | CS(=O)(=O)N(CC(=O)N1CCN(c2ccccc2)CC1)c1cccc(Br)c1 | -19.2%
51 | N#Cc1nc(-c2ccc(OCc3ccccc3Cl)cc2)oc1NCCCn1ccnc1 | -13%
52 | O=C(NCCN1CCOCC1)C1CC(=O)N(c2ccc(F)c(Cl)c2)C1 (stereo not shown) | -3.45%
53 | CN1CCC(=O)N(CCSc2ccc(Br)cc2)CC1 | -25.5%
54 | CCCCOC(=O)c1sc2nc(N3CCOCC3)c3c(c2c1N)CC(C)(C)OC3 | 9.29%
55 | CN(C)C(CNC(=O)c1ccc(Cl)c(S(=O)(=O)N2CCCCCC2)c1)c1ccccc1 (stereo not shown) | -67.5%
56 | COc1ccc(OC)c(-c2nnc(SCC(=O)NC3CCCCC3)o2)c1 | -59.8%
57 | Cc1ccc(C(=O)N/C(=C\c2ccc(F)cc2)C(=O)NCc2ccncc2)cc1 | -75.9%
58 | O=C(O)CCSc1nnc(-c2cccnc2)n1-c1ccccc1 | 11.2%
59 | CCNC(=S)N1CCN(C(=O)c2ccco2)CC1 | 5.8%
60 | O=C(CN1C(=O)C2C3C=CC(C3)C2C1=O)NC1CCCc2ccccc21 (stereo not shown) | -2.95%
61 | Cc1cccc(NC(=O)CNC(=O)Cc2ccc(S(=O)(=O)N3CCOCC3)s2)c1C | 5.91%
62 | O=C(COc1ccc(Cl)cc1)N(Cc1ccccc1)c1ccccn1 | -36%
63 | COc1ccc(CN2CCNCC2)cc1.Cl | 21.6%
64 | CCn1nc(NS(=O)(=O)c2ccc([N+](=O)[O-])cc2)c2cc3ccccc3nc21 | 19.3%
